A selection: hits, their analogues and other compounds. The true share with any hit is near 2.9%.
SNCA expr inhib – SNCA gene expression inhibition; Potency, µM (titrated, usually from 57.2 µM), hits mostly inhibitors; HEK-293 SNCA-luciferase knock-in, luminescence, 24 h; hit rate 0.17% among 140,000; also: nearly all actives have a fitted effect of over 45% in size
KDM5B inhibitor – blocks human KDM5B histone demethylase activity; Q9UGL1; KDM5B demethylase, FDH-coupled NADH fluorescence (FDH is formaldehyde dehydrogenase); Potency, µM (top dose mostly 57.7 µM), usual class: inhibitors; hit rate 2.6% among 220,000; AID 1347165; also: nearly all actives have a fitted effect of over 70% in size
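Measured: NADH fluorescence change, 30 min, RT. System: KDM5BΔAP 200 nM final, H3K4me3 peptide, α-KG, Fe(II), ascorbate, NAD⁺ plus FDH, pH 7.5 HEPES. Compounds: titrated, 10 min pre-incubation with enzyme.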
SNCA viab count – cell viability loss counter-screen. Potency, µM (titrated, usually from 57.1 µM), usual class: cytotoxic. hit rate 0.12% among 150,000. AID 1671193. HEK-293-SNCA-luc viability, GF-AFC fluorescence, 24 h; also: nearly all actives have a fitted effect of over 30% in size
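Cytotoxicity counterscreen: after 24 h compound treatment of genome-edited SNCA-luciferase HEK-293 cells, live-cell protease substrate GF-AFC read by fluorescence after 30 min; activity scaled between DMSO (0%) and medium-only (-100%), curves Hill-fitted.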
IP6K1 inhibitor – blocks human inositol hexakisphosphate kinase 1. IP6K1 kinase, ADP-Glo luminescence, 2 h; stronger effect = lower value. hit rate 0.81% among 140,000. AID 1645851. activity change, % (series mostly up to about 58 µM). Q92551; in the data active = activity change below about -25%
Target sequence (Q92551 whole entry, looked up): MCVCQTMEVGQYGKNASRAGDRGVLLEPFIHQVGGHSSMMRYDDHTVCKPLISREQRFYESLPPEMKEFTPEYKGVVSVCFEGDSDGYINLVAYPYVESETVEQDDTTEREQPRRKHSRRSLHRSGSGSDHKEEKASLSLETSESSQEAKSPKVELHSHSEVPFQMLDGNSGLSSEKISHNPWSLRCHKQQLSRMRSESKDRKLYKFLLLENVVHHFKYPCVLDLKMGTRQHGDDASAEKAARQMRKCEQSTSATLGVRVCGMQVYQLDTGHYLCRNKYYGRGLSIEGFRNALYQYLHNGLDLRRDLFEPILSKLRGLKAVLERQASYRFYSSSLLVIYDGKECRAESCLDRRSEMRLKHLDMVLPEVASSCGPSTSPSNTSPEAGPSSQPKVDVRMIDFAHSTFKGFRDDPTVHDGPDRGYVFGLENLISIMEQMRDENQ
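ADP-Glo luminescence measures ADP made by human IP6K1 during a 2 h RT reaction with ATP/IP6 (mix at 1.3 mM/130 uM); top library doses 57.5 and 19.1 uM final.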
Numbers stand for hits; - = inactive; ? = inconclusive; . = not tested or not shown. Unless noted, calls follow the shape of the dose curve; as a rule, active = well fitted curve in the direction sought with a large enough effect; inconclusive = small, poorly fitted or top-dose-only effect, or another doubt; inactive = no such curve, though single readings can be large; an effect the other way counts as inactive or inconclusive.

SMILES	SNCA expr inhib	KDM5B inhibitor	SNCA viab count	IP6K1 inhibitor
Cc1cn2nc(C(=O)Nc3ccc(Cl)cc3)cc2c(N(C)Cc2ccccc2)n1	-	28µM	-	-
Cc1ccc(-c2ccc3nnc(CNC(=O)c4cccc(N(C)C)c4)n3n2)cc1	-	-	-	-
OC[C@@H]1CN(c2ccc(-c3nc(-c4cccc(C(F)(F)F)c4)no3)cn2)C[C@H]1CO	-	28.2µM	-	-
Cc1noc(-c2ccn3c(CNC(=O)c4ccc(F)cc4Cl)nnc3c2)n1	-	-	-	-
Cc1ccc(F)cc1-n1nc(-c2c(C)nc3scc(CC(=O)NCC(C)C)n3c2=O)cc1C	-	28.2µM	?	-
CC(C)Cc1nc2nccc(-c3ccccc3)n2n1	-	28µM	-	-
Cc1ccc(NC(=O)c2cc3c(N(C)Cc4ccccc4)nc(C)cn3n2)c(F)c1	-	10µM	-	-
O=C1Nc2ccc(-c3ccccc3)cc2C(=O)N2CC[C@H](NS(=O)(=O)c3cccs3)[C@@H]12	?	-	-	-
O=C(NCc1ccc(N2CCOCC2)cc1)c1cc2c(s1)CN(C1CC1)C2	-	11µM	-	-
CCNc1ncnc2sc3c(c12)CCN(Cc1ccc[nH]1)C3	?	28.2µM	-	-
CC(C)N1CCN(C(=O)c2cc3c(=O)[nH]c(-c4ccccc4)cn3n2)CC1	-	25.1µM	-	-
COc1ccc(NC(=O)c2ccc3c(c2)NC(C)(CNc2ccccc2)CO3)cn1 (centres undefined)	?	-	-	-
CCN(CC)CCNC(=O)c1ccc2c(c1)n(Cc1cccc(F)c1)c(=O)c1ccnn12	?	28µM	-	-
Cc1cc(C)cc(NC(=O)CN2CCN(c3ccccc3)CC2)c1	.	-	.	.
N#Cc1cccc(-c2cn3c(n2)N(C(=O)c2ccco2)CCC3)c1	-	25.1µM	-	-
Cc1ccc(-c2ccc3nnc(CNC(=O)c4ccc(F)c(F)c4)n3n2)cc1	-	28.2µM	-	-
Cc1ccc(-n2ncc3c(N4CCC(Cc5ccccc5)CC4)ncnc32)cc1	-	-	-	-
Cc1cn2nc(C(=O)N3CCN(c4ccccc4F)CC3)cc2c(N2CCCC2)n1	?	31.6µM	-	-
Cc1c(-c2cccc(NC(=O)Cc3ccccc3)c2)nc2ncccn12	-	?	-	-
COC1C(=O)N(C2CCN(S(=O)(=O)c3c(C)nn(C)c3C)CC2)C12CCOCC2 (centres undefined)	-	-	-	-
CN(C)C(=O)c1ccn2nccc2c1	-	32µM	-	-
CCNc1ncnc2sc3c(c12)CCN(C(=O)NCCOC)C3	?	28.2µM	-	-
Cc1nn(CC(=O)NCc2cccnc2)c(=O)c2nc(-c3ccccc3)sc12	-	28µM	-	-
CNC(C)c1ccc(Oc2ccccc2)cc1 (centres undefined)	-	-	-	-
Cc1nn(CCC(=O)Nc2ccc(Cl)cc2F)c(=O)c(C#N)c1C	.	-	.	.
SMILES	SNCA expr inhib	KDM5B inhibitor	SNCA viab count	IP6K1 inhibitor
O=C(NCc1ccc(C(F)(F)F)cc1)c1cc(Br)cn2ccnc12	-	14µM	?	-
Cc1ccsc1C(=O)N1CCCn2cc(-c3cccc(C#N)c3)nc21	-	14.1µM	-	-
Cc1ccc(C(=O)NCCN2CCCC2)cc1	.	-	.	.
Cc1ccc(-c2ccc3nnc(CNC(=O)c4ccc[nH]4)n3n2)cc1C	-	-	-	-
Oc1[nH]c2ccccc2c1N=Nc1ccccc1	.	-	.	.
CN1CCN(c2ccc(-c3cccc(N)c3)nn2)CC1	22µM	-	-	-
Cc1ccc2c(C(=O)Nc3ccc(Cl)nc3)cnn2c1	-	39.8µM	-	-
COc1ccc(CC(=O)NC2CCN(c3nc4ncccc4o3)CC2)cc1	-	31.6µM	-	-
Cc1cc(C)cc(NC(=O)CC(=O)N2CCN(C)C3(CCN(C)CC3)C2)c1	-	-	-	-
O=C(c1ccc2c(c1)OCO2)N1C[C@@H]2C[C@H](C1)c1ccc(-c3cccc(C(F)(F)F)c3)c(=O)n1C2	-	28µM	-	-
Cc1noc(C)c1-c1cc2cc(CO)oc2c(N2CCN(c3ccccn3)CC2)n1	-	?	-	-
O=C(NC1CCCN(c2cc(-c3ccc(Cl)cc3)[nH]n2)C1)c1cccnc1 (centres undefined)	-	-	-	-
COc1cccc(-c2nnc(SCC(=O)N(C)C3CCCCC3)o2)c1	-	-	-	-
O=C(NC1CCN(c2cc(-c3cccs3)[nH]n2)C1)c1cccc(Br)c1 (centres undefined)	?	7.9µM	?	-

Screening results from PubChem.
